Counter-ions that a name gives are not always drawn.
Legend:
Settings in all cases: incubation time: 27 h, anaerobic, 37 °C;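 for the amine columns active = adjusted P below 0.05 in both replicates with a change the same way and a mean fold change under 0.8 or over 1.25; inactive = the rest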
[1] = test system: Clostridium sporogenes DSM 1664; experiment: growth (OD595) fold change vs plate DMSO controls (fold change (ratio)); higher = more growth
Method in brief: (§1)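 Each value is the mean of 2 biological replicates, and fold changes above 1.5 were set to NA. The underlying readings were taken at 595 nm from shaken anaerobic mGAM cultures in 96-well plates after 27 h at 37 °C. They were blank-subtracted, corrected for compound background using 20 µM compound solutions in water, and converted to OD with a calibration factor of 5. Growth is the fold change relative to the median of the plate DMSO controls.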

Escherichia coli IAI1 [2] = experiment: as above
Method in brief: as §1

[3] = test system: Klebsiella aerogenes DSM 30053; experiment: as above
Method in brief: as §1

[4] = test system: Ruminococcus gnavus DSM 108212; experiment: as above
Method in brief: as §1

[5] = test system: Klebsiella aerogenes DSM 30053; experiment: fold change of Histamine concentration vs plate DMSO controls (fold change (ratio)); higher = more amine produced, active = hit call of the paper (significant change in both replicates, either direction)
Method in brief: (§2)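 In 80 µL wells, cultures of four gut bacterial strains in mGAM started at OD 0.1 before a 1:1 dilution and grew anaerobically at 37 °C for 27 h. Compounds were added to 20 µM final, except sweeteners at 50 µM final. After extraction of whole cultures with cold acetonitrile/methanol plus 0.1% formic acid and centrifugation, amines were measured by LC–triple-quadrupole MS in dynamic MRM mode against external calibration curves, with within-batch drift correction. Values give fold change over DMSO controls on the same plate, averaged across 2 biological replicates.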

[6] = test system: Clostridium sporogenes DSM 1664; experiment: fold change of Tryptamine concentration vs plate DMSO controls (fold change (ratio)); higher = more amine produced, active = hit call of the paper (significant change in both replicates, either direction)
Method in brief: as §2

[7] = test system: Ruminococcus gnavus DSM 108212; experiment: as above
Method in brief: as §2

Escherichia coli IAI1 [8] = experiment: fold change of Putrescine concentration vs plate DMSO controls (fold change (ratio)); higher = more amine produced, active = hit call of the paper (significant change in both replicates, either direction)
Method in brief: as §2

[9] = test system: Klebsiella aerogenes DSM 30053; experiment: as above
Method in brief: as §2

Escherichia coli IAI1 [10] = experiment: fold change of Cadaverine concentration vs plate DMSO controls (fold change (ratio)); higher = more amine produced, active = hit call of the paper (significant change in both replicates, either direction)
Method in brief: as §2

[11] = test system: Klebsiella aerogenes DSM 30053; experiment: as above
Method in brief: as §2

[12] = test system: Ruminococcus gnavus DSM 108212; experiment: fold change of 2-Phenylethylamine concentration vs plate DMSO controls (fold change (ratio)); higher = more amine produced, active = hit call of the paper (significant change in both replicates, either direction)
Method in brief: as §2

Compound | growth [1] | growth (Escherichia coli IAI1 [2]) | growth [3] | growth [4] | fold change of Histamine concentration [5] | fold change of Tryptamine concentration [6] | fold change of Tryptamine concentration [7] | fold change of Putrescine concentration (Escherichia coli IAI1 [8]) | fold change of Putrescine concentration [9] | fold change of Cadaverine concentration (Escherichia coli IAI1 [10]) | fold change of Cadaverine concentration [11] | fold change of 2-Phenylethylamine concentration [12]
CC[N+](CC)(CC(=O)Nc1c(C)cccc1C)Cc1ccccc1 [Denatonium benzoate] (20 µM) | 0.911 | 1.2 | 1.02 | 1.02 | 0.934 (inactive) | 0.999 (inactive) | 0.99 (inactive) | 1 (inactive) | 0.995 (inactive) | 0.91 (inactive) | 1 (inactive) | 0.945 (inactive)
OC[C@@H](O)[C@@H](O)CO [Erythritol] (50 µM) | 0.882 | 1.12 | 0.977 | 1.02 | 1.05 (inactive) | 1 (inactive) | 0.974 (inactive) | 1.03 (inactive) | 0.995 (inactive) | 1.05 (inactive) | 0.993 (inactive) | 0.945 (inactive)
CO/N=C(\C(=O)N[C@@H]1C(=O)N2C(C(=O)O)=C(COC(N)=O)CS[C@H]12)c1ccco1 [Cefuroxime sodium salt] (20 µM) | 0 | 0.0568 | 0.796 | 0.229 | 1.1 (inactive) | 0.031 (active) | 0.0602 (active) | 0.84 (inactive) | 1.03 (inactive) | 1.98 (active) | 1.07 (inactive) | 0.0618 (active)
COC(=O)Nc1nc2cc([S+]([O-])c3ccccc3)ccc2[nH]1 (stereo not drawn) [Oxfendazole] (20 µM) | 0.943 | 1.04 | 1.01 | 0.99 | 1.01 (inactive) | 1.01 (inactive) | 1.04 (inactive) | 0.99 (inactive) | 1.04 (inactive) | 0.981 (inactive) | 1.04 (inactive) | 0.999 (inactive)
NNCCc1ccccc1 [Phenelzine sulfate] (20 µM) | 0.965 | 0.99 | 1.02 | 1.01 | 1.05 (inactive) | 0.921 (inactive) | 0.995 (inactive) | 1.12 (inactive) | 0.977 (inactive) | 1.04 (inactive) | 1.03 (inactive) | 0.911 (inactive)
CCN(CC)CCNC(=O)c1cc(S(C)(=O)=O)ccc1OC [Tiapride hydrochloride] (20 µM) | 0.729 | 0.484 | 0.715 | 0.09 | 0.997 (inactive) | 0.999 (inactive) | 1 (inactive) | 1.01 (inactive) | 0.992 (inactive) | 1.03 (inactive) | 1 (inactive) | 0.956 (inactive)
CC[C@@H]1C(=O)OC[C@@H]1Cc1cncn1C [Pilocarpine nitrate] (20 µM) | 1.03 | 1 | 0.987 | 0.556 | 0.95 (inactive) | 0.955 (inactive) | 1.01 (inactive) | 1.02 (inactive) | 1.01 (inactive) | 1.04 (inactive) | 0.993 (inactive) | 0.965 (inactive)
Nc1nc(/C(=C/CC(=O)O)C(=O)N[C@@H]2C(=O)N3C(C(=O)O)=CCS[C@H]23)cs1 [Ceftibuten] (20 µM) | 0.5 | 1.06 | 1.14 | 1.27 | 0.885 (inactive) | 1.02 (inactive) | 1.04 (inactive) | 0.79 (inactive) | 1.04 (inactive) | 0.942 (inactive) | 1.07 (inactive) | 1.06 (inactive)
C[C@H](CCC(=O)O)[C@H]1CC[C@H]2[C@@H]3[C@@H](O)C[C@@H]4C[C@H](O)CC[C@]4(C)[C@H]3CC[C@]12C [Urosiol] (20 µM) | 0.969 | 1.05 | 1.06 | 1.02 | 0.998 (inactive) | 1.08 (inactive) | 1.08 (inactive) | 1.01 (inactive) | 0.961 (inactive) | 0.954 (inactive) | 1.05 (inactive) | 1.1 (inactive)
CCCCc1ccc2[nH]c(NC(=O)OC)nc2c1 [Parbendazole] (20 µM) | 1.04 | 1.04 | 1.02 | 1.25 | 1.11 (inactive) | 0.953 (inactive) | 0.998 (inactive) | 0.98 (inactive) | 1.07 (inactive) | 0.981 (inactive) | 1.03 (inactive) | 1.02 (inactive)
CCC1(c2ccccc2)NC(=O)N(C)C1=O (stereo not drawn) [Mephenytoin] (20 µM) | 0.908 | 1.05 | 1.11 | 1.14 | 0.905 (inactive) | 1.09 (inactive) | 1.02 (inactive) | 1.06 (inactive) | 1.02 (inactive) | 1.01 (inactive) | 1.02 (inactive) | 1.03 (inactive)
Cc1cccn2c(=O)c(-c3nnn[nH]3)cnc12 [Pemirolast potassium] (20 µM) | 0.934 | 0.984 | 0.975 | 0.807 | 1.03 (inactive) | 1.02 (inactive) | 1.01 (inactive) | 0.994 (inactive) | 1.01 (inactive) | 0.992 (inactive) | 1 (inactive) | 1.04 (inactive)
Clc1ccc(CO/N=C(\Cn2ccnc2)c2ccc(Cl)cc2Cl)c(Cl)c1 [Oxiconazole nitrate] (20 µM) | 0.912 | 0.995 | 0.981 | 0.321 | 1.02 (inactive) | 0.91 (inactive) | 0.351 (active) | 1.04 (inactive) | 1.05 (inactive) | 1.03 (inactive) | 1.07 (inactive) | 0.629 (inactive)
Cc1c(Cl)cccc1Nc1ncccc1C(=O)O [Clonixin lysinate] (20 µM) | 1.13 | 1.07 | 1.02 | 1.43 | 1.01 (inactive) | 0.959 (inactive) | 1.01 (inactive) | 1.1 (inactive) | 1.03 (inactive) | 0.96 (inactive) | 1.04 (inactive) | 1.01 (inactive)
COc1ccc(CCC(=O)c2c(O)cc(O[C@@H]3O[C@H](CO)[C@@H](O)[C@H](O)[C@H]3O[C@@H]3O[C@@H](C)[C@H](O)[C@@H](O)[C@H]3O)cc2O)cc1O [Neohesperidin Dihydrochalcone (Nhdc)] (50 µM) | 1.25 | 0.987 | 1.01 | 1.05 | 1.02 (inactive) | 1.01 (inactive) | 0.995 (inactive) | 1.01 (inactive) | 1.02 (inactive) | 0.96 (inactive) | 0.99 (inactive) | 0.961 (inactive)
CCN(CCCc1ccccc1)CCCc1ccccc1 [Alverine citrate salt] (20 µM) | 0.998 | 1.01 | 1.11 | 0.708 | 0.972 (inactive) | 1.03 (inactive) | 0.74 (active) | 0.895 (inactive) | 1.02 (inactive) | 1.29 (active) | 1.02 (inactive) | 0.782 (inactive)
Oc1c(Br)cc(Br)c2cccnc12 [Broxyquinoline] (20 µM) | 0.98 | 0.92 | 0.951 | 0.643 | 1.09 (inactive) | 0.919 (inactive) | 0.562 (active) | 1.03 (inactive) | 1.02 (inactive) | 1.2 (inactive) | 0.968 (inactive) | 0.6 (inactive)
CN(C)CCCN1c2ccccc2Sc2ccc(C(F)(F)F)cc21 [Triflupromazine hydrochloride] (20 µM) | 1.08 | 1.04 | 1.01 | 1.21 | 0.959 (inactive) | 1.05 (inactive) | 0.814 (inactive) | 1.01 (inactive) | 0.998 (inactive) | 1.08 (inactive) | 1.01 (inactive) | 0.821 (inactive)
CC(=O)N[C@H]1[C@H]([C@H](O)[C@H](O)CO)OC(C(=O)O)=C[C@@H]1NC(=N)N [Zanamivir] (20 µM) | 0.953 | 1.02 | 0.977 | 0.992 | 1.01 (inactive) | 1 (inactive) | 1.06 (inactive) | 0.946 (inactive) | 0.962 (inactive) | 0.886 (inactive) | 0.991 (inactive) | 1.09 (inactive)
O=c1[nH]c(=O)n(C2CCCO2)cc1F (stereo not drawn) [Tegafur] (20 µM) | 1.08 | 0.975 | 1.01 | 0.933 | 0.969 (inactive) | 1.01 (inactive) | 1.06 (inactive) | 1.25 (inactive) | 1 (inactive) | 0.967 (inactive) | 1.01 (inactive) | 1.03 (inactive)
CC(CCc1ccc(O)cc1)NCCc1ccc(O)c(O)c1 (stereo not drawn) [Dobutamine hydrochloride] (20 µM) | 1.01 | 0.997 | 0.99 | 0.938 | 1.12 (inactive) | 1 (inactive) | 1.02 (inactive) | 0.998 (inactive) | 1.01 (inactive) | 0.971 (inactive) | 0.973 (inactive) | 1.04 (inactive)
C[C@H]1O[C@@H](O[C@H]2[C@@H](O)C[C@H](O[C@H]3[C@@H](O)C[C@H](O[C@H]4CC[C@@]5(C)[C@H](CC[C@@H]6[C@@H]5C[C@@H](O)[C@]5(C)[C@@H](C7=CC(=O)OC7)CC[C@]65O)C4)O[C@@H]3C)O[C@@H]2C)C[C@H](O)[C@@H]1O [Digoxin] (20 µM) | 1.14 | 0.971 | 0.995 | 0.945 | 1.05 (inactive) | 1 (inactive) | 1.02 (inactive) | 1.01 (inactive) | 0.999 (inactive) | 0.992 (inactive) | 0.991 (inactive) | 1.03 (inactive)
CC1(C)S[C@@H]2[C@H](NC(=O)[C@H](N)c3ccccc3)C(=O)N2[C@H]1C(=O)O [Ampicillin trihydrate] (20 µM) | 0 | 0.431 | 0.91 | 0 | 0.914 (inactive) | 0.01 (active) | 0.0662 (active) | 2.31 (active) | 1.03 (inactive) | 2.29 (active) | 1.06 (inactive) | 0.0431 (active)
CCOC(=O)[C@H](CCc1ccccc1)N[C@@H](C)C(=O)N1[C@H](C(=O)O)C[C@H]2CCCC[C@@H]21 [Trandolapril] (20 µM) | 0.941 | 1.05 | 1.02 | 1.01 | 0.994 (inactive) | 0.989 (inactive) | 1.02 (inactive) | 1.08 (inactive) | 1 (inactive) | 0.978 (inactive) | 0.991 (inactive) | 1.02 (inactive)
